From ChEMBL document CHEMBL4513216, “Probing the Open Global Health Chemical Diversity Library for Multistage-Active Starting Points for Next-Generation Antimalarials” (ACS Infect Dis, 2020) come the findings set out here.

SMILES strings stand for the structures. In all, about 65,000 compounds went through this assay and about 2,100 (3.2%) showed an effect of 50% or more. The median lay at about -52%. Only a selection was taken, and strong results are over-represented in it overall.

The test system of the test is Plasmodium falciparum. The experiment in a line: Screen against P. falciparum Asexual Blood Stage (ABS), at 5uM. Type of test: functional, Dd2. The conditions noted are these: tested at 5 uM.
For the molecule `NCC1Cc2cc(Cl)cc(-c3cncc(C(=O)N4CCCCC4)n3)c2O1` (stereo unspecified), the INHIBITION is 76%.

On to `CNC(=O)[C@@]12CCO[C@@H]1CCN(Cc1c(C)noc1C)C2`, for which the INHIBITION was -74.2%. As to `O=C1[C@H]2CN(Cc3ccoc3)C[C@H]2CN1Cc1ccncc1`, the INHIBITION is reported as -110%.

Consider `Cc1ccc(CN2CCC3(CC2)C(=O)N(C)c2ccccc23)s1`, for which the INHIBITION is 3.77%.

As for `CCN1C[C@H]2N(c3ncccn3)CCC[C@@]2(C(=O)NCC2CC2)C1`, the INHIBITION was found to be -24.6%. Then `Oc1ccc(Cl)cc1CNCc1ccccc1Cl`, with 76.4%. For `COc1ccc(C)cc1CN1CCC(c2cc3ncccc3cn2)CC1` the value was 78.2%; for `CN(C)C(=O)c1ccc(-c2cccc3c2CCNC3)o1`, -44.3%.

As for `NC1(c2nc(-c3cccs3)cc(=O)[nH]2)CCCCC1`, the INHIBITION was -95.6%.

Regarding `O=C(NCc1ccccc1)N1C[C@H]2CCN[C@H]2C1`, the INHIBITION is listed as -86.8%. Then `Fc1cnc(N2CCCC3(CCN(Cc4cccs4)C3)C2)nc1` (stereo unspecified), with 69.4%; and `COCCN1CCO[C@H]2[C@H](OCc3cccc(C)n3)CC[C@@H]21`, with -74.3%; and `Cc1ccc2[nH]c([C@H]3CCN(CC4CCCCC4)C3)nc2c1`, with 74.7%. Then `O=C(NCc1ccccn1)[C@H]1COC[C@H]2CN(CC3CC3)C[C@H]21`, with -35.7%; and `C[C@@H]1C[C@@H]2CCN(Cc3ccncc3)C[C@H]2O1`, with -17.4%; and `CCNC(=O)[C@H]1CN(Cc2ccccc2)C[C@@H]1C(=O)c1ccccc1`, with -76.3%. Regarding `Clc1ccc(-n2nnnc2C2(NCc3ccco3)CCCCC2)cc1`, the INHIBITION was determined as 5.42%. Turning to `CC(C)OC(=O)N1C[C@@H]2CC[C@H]1CN(Cc1cccnc1)C2`, the INHIBITION was -128%.

`CN1CCN(Cc2cccnc2)C(=O)C12CCN(S(C)(=O)=O)CC2`: the INHIBITION is reported as -18.9%. For the molecule `O=C(Nc1cccnc1)[C@H]1CO[C@H]2CCNC[C@H]2C1`, the INHIBITION was -181%. For `c1cc(N2CCC(CN3CCOCC3)CC2)c2sccc2n1` the value was 92.3%; for `Cc1nc(C2CCN(C)CC2)cc(N2CCOc3ccc(Cl)cc3C2)n1`, 70.7%. On to `O=C(NC1CC1)[C@H]1C[C@H]2OCC[C@H]2N(Cc2cccnc2)C1`, for which the INHIBITION is on record as -76.1%. As for `Cc1nc(CN2CCN3C[C@H](Oc4cncnc4)C[C@H]3C2)cs1`, the INHIBITION is -50.1%. Take `Cc1cccc(CN2C[C@H](OCc3csc(C)n3)[C@H]3COC[C@H]32)n1`: the INHIBITION is recorded as -75.9%. With `O=C(CC1CC1)N[C@@H]1CN(Cc2cccnc2)C[C@@H]2CCCO[C@@H]21`, the INHIBITION is -42.5%. For `CC(Cc1cccc(Cl)c1)NC(=O)NCc1ncnn1C` (stereo unspecified) the value was -104%; for `O=C(Cc1ccc(F)cc1)N1CCN(CC(O)C2CC2)CC1` (stereo unspecified), 1.79%. Then `O=C(CC(F)(F)F)N1C[C@H]2CCN[C@H]2C1`, with -86.8%. With `Cc1cccc(CN2CC[C@H]3[C@@H]2CC(=O)N3CC2CC2)n1`, the INHIBITION is given as -122%. For `Cc1ncc(CN2CCN(C(=O)N(C)C)[C@@H]3CS(=O)(=O)C[C@@H]32)cn1` the value was -106%.

For `c1ccc(NC[C@@H]2CCC[C@@H]3CN(Cc4nccs4)C[C@@H]32)nc1`, the INHIBITION is given as 57.1%.

`COCCNC(=O)C[C@@H]1COC[C@H]2CN(Cc3cccnc3)C[C@@H]12`: the INHIBITION is on record as -103%. For `CNc1cc(C)nc(NCc2cc(C)cc3c(C)c(C)[nH]c23)n1` the value was 92%. Then `COCCCN1CCCC12CCN(c1ncccn1)CC2`, with -22.9%. For `Cc1ccc2nc(C)cc(C(=O)N[C@H]3COC[C@@H]3N3CCOCC3)c2c1` the value was -169%. With `Cc1cc(-n2cccn2)ccc1CN1CCOCC(CN(C)C)C1` (stereo unspecified), the INHIBITION is recorded as 73%.

`O=C(C[C@@H]1COC[C@H]2CN(C3CCC3)C[C@@H]12)NCc1cccnc1`: the INHIBITION is -138%.

As to `CC(C)N1CCC2(CC1)C(=O)N(c1cccnc1)c1c(F)cccc12`, the INHIBITION is given as 49.8%.

With `COc1ccc(-c2n[nH]cc2C2SCC(=O)Nc3[nH]ncc32)cc1` (stereo unspecified), the INHIBITION is listed as -21.3%. Then `Nc1nc(N)c2c(n1)OC1(CCN(Cc3nccs3)C1)C2` (stereo unspecified), with -96%. Regarding `CC[C@H]1CN2CC[C@H]1C[C@@H]2CNCc1ccc(N(C)C)cc1`, the INHIBITION is listed as 62.8%.

Take `CN(C)C(=O)N1CCC2(C1)CN(c1cccnc1)C(=O)CN2C` (stereo unspecified): the INHIBITION is -35.4%. Then `CC1(C)C(C(=O)NCCC2CN(Cc3c[nH]cn3)CCO2)C1(C)C` (stereo unspecified), with -64.7%; and `COc1cc(Oc2ncccc2C(F)(F)F)ccc1CN1CCCC1`, with 79.4%. For `CN(c1ncccc1C#N)C1CCN(Cc2ccncc2)CC1` the value was -82.3%; for `Cc1ncsc1CN1C[C@@H](OCc2ccncc2)[C@H]2OCCC[C@H]21`, -190%. For the molecule `CNc1ncc(CN(C)c2ncnc3onc(C)c23)cn1`, the INHIBITION stood at -3.41%. For `CC(C)CCNc1c(C#N)c2c(c3nncn13)CN(C)CC2`, the INHIBITION was -35.1%. For `CC(Cn1cccn1)NCc1nc(-c2ccsc2)no1` (stereo unspecified), the INHIBITION came out at -40%. Turning to `Cc1cccc(CC(=O)N2CCCC(N(C)CCCN(C)C)C2)c1` (stereo unspecified), the INHIBITION amounted to -40.55%. Regarding `CCC(O)CN1CCN(C(=O)Cc2nc(-c3ccco3)oc2C)CC1` (stereo unspecified), the INHIBITION is recorded as -62.9%. As for `CCOc1ccc(CN2CCCC(c3cc4ncccc4[nH]3)C2)cc1` (stereo unspecified), the INHIBITION was found to be 85%. In the case of `CN1CCN(S(=O)(=O)c2cccc(F)c2)Cc2cccnc21`, the INHIBITION was -37.8%.

On to `O=C(c1cccnc1)N1CCN2C[C@H](Oc3cncnc3)C[C@H]2C1`, for which the INHIBITION is on record as -64.5%. In the case of `CN1CCCC1CNC(=O)CCCOc1cccc(Br)c1` (stereo unspecified), the INHIBITION stood at 71.7%. For `CN1CCO[C@H]2CN(C(=O)c3ccncc3F)C[C@H]21` the value was -54.5%; for `CC(C)(C)c1cn2c(n1)C(CNCc1cnn3ccccc13)CCC2` (stereo unspecified), 80%.

Turning to `Cn1cc(CN2C[C@H](Oc3ncccc3F)[C@H]3OCCC[C@H]32)cn1`, the INHIBITION was -37%. For `Cc1nc(CN2CCO[C@H]3CN(C(=O)Cc4cccs4)C[C@H]32)cs1`, the INHIBITION is listed as -65.8%. For `COc1ncccc1CN1C[C@H]2CCN(C(C)C)C[C@H]2C1` the value was 9.06%. For `Cc1oncc1C(=O)N[C@@H]1CN(CC2CC2)C[C@@H]2CCCO[C@@H]21` the value was -164%; for `O=C(Cc1ccsc1)N1C[C@@H]2OCCN(CC3CC3)[C@@H]2C1`, -48%; for `CCN1CCN(c2ccc(F)cc2C(C)NCc2cscn2)CC1` (stereo unspecified), 81.1%.

With `COCCNC1(c2ccc(Cl)cc2)CCOCC1`, the INHIBITION was 65.6%.

For the molecule `Cc1c(C)n(CC(O)CN2CCN(CCO)CC2)c2c(Cl)cccc12` (stereo unspecified), the INHIBITION is recorded as 88.6%. For the molecule `c1cc(CN2CCOCC3(CCNCC3)C2)ccn1`, the INHIBITION is on record as -114%. Then `CC(C)CN1C[C@@H]2C[C@H](C(=O)NCc3cccnc3)[C@H](C1)O2`, with -83.7%; and `CCNCCc1nc2cc(F)ccc2[nH]1`, with -115%. Then `Cc1noc(C)c1CN1CCO[C@H]2CN(Cc3nccn3C)C[C@H]21`, with -35.4%; and `COc1cccc(C2SCC(=O)Nc3ccsc32)c1OC` (stereo unspecified), with -4.19%; and `N#Cc1cccc(C(=O)NS(=O)(=O)c2ccc(C#N)c(Cl)c2)c1`, with -49.2%. Regarding `CN(C)CCN1CCN(Cc2nccs2)Cc2cccnc21`, the INHIBITION was 5.69%. For `Cc1nc(C)c(CC(=O)N2CCN(CC(C)C)CC2)c(=O)[nH]1` the value was -137%; for `NCC1[C@H]2CN(Cc3cccc(Cl)c3)C[C@@H]12` (stereo partly specified), 83.8%; for `Cc1noc(C)c1CNCc1ccccc1N(C)C1CCN(C)CC1`, 73.6%. For `O=C1CO[C@@H]2CN(C3CCOCC3)C[C@H]2N1Cc1ccncc1` the value was -24.5%.

With `CO[C@@H]1CCN(S(=O)(=O)N(C)C)[C@@H]2CN(Cc3cccnc3)C[C@@H]21`, the INHIBITION is reported as -88.2%. Take `CC(C)NC(=O)[C@H]1C[C@H]2NCCO[C@@H]2C1`: the INHIBITION stood at -33.9%. For `CN(C)[C@@H]1CN(C(=O)Cc2ccccc2)[C@@H]2CCCO[C@H]12` the value was -9.86%; for `COc1ccc(NC(=O)Cn2nc(C)c(C(C)=O)c2C)cc1`, 89.7%; for `Cc1ccc2c(CC(=O)N(C)CCN(C)C)c(C)[nH]c2c1C`, -86.5%. Then `O=C(Cc1cccs1)N1CC[C@H]2[C@H]1CCN2Cc1cccnc1`, with 19.8%. Take `O=C1N(Cc2cccc(F)c2)CCC12CCCNC2` (stereo unspecified): the INHIBITION is -20.3%.

On to `CCc1cnc(N)nc1NC(C)c1ccc(C)c(C)c1` (stereo unspecified), for which the INHIBITION was 73.8%. In the case of `Cc1ccccc1SC1CCN(C(=O)C2[C@H]3CNC[C@@H]23)CC1` (stereo partly specified), the INHIBITION is recorded as 73.3%.

`Cc1ccc2c(CC(=O)N3C[C@@H](O)[C@H](N(C)C)C3)coc2c1`: the INHIBITION was 9.22%.

In the case of `O=C([C@@H]1Cc2[nH]cnc2CN1Cc1cc2ccccc2o1)N1CCCC1`, the INHIBITION is recorded as 95%. For `COc1cccc(CNCc2ccc(F)c(Cl)c2)c1O` the value was 80%; for `Cc1noc([C@]23COC[C@H]2CN(Cc2cc(C)on2)C3)n1`, -5.88%; for `c1cncc(CN2CCCC3(COCCN(c4nccs4)C3)C2)c1` (stereo unspecified), 10.9%. For `Cc1ccc2c(c1)C1(CCNCC1)CC2NCCO` (stereo unspecified) the value was -23.2%; for `CN1CCN(c2ccccc2CNC(=O)Cc2cccc(F)c2)CC1`, 77.4%. On to `Cc1ccc2[nH]c(C3CCN(C)CC3)nc2c1`, for which the INHIBITION is -40.2%. For `O=C(CCN1CCCC(CO)(CC2CC2)C1)NCc1cccc(Cl)c1` (stereo unspecified), the INHIBITION came to 80%.

In the case of `COc1cccc(Nc2nc(-c3ccncc3)nc3c2CNCC3)c1`, the INHIBITION is on record as 82.2%. In the case of `Cc1cnccc1N1CCN(C[C@]2(O)CCCN3CCCC[C@@H]32)CC1`, the INHIBITION worked out at 75%. Turning to `Cc1cnc(NCCc2c[nH]cn2)nc1-c1ccnn1C`, the INHIBITION was -84%. In the case of `NC(=O)C1CN(C(=O)Cc2cccnc2)CCN(C2CCOCC2)C1` (stereo unspecified), the INHIBITION is listed as -92.3%. Then `OC(CNC1CCSCC1)c1cccc(OCc2ccccc2)c1` (stereo unspecified), with 74.4%; and `CC(=O)N1CC2(CCNCC2)c2cc(Cl)ccc21`, with 3.4%.
